The values below come from PubChem BioAssay.

The nature of test [1]: reducers of endogenous Her2 protein level, primary screen, SKBR3 breast tumor cells, AlphaScreen, ATP viability (AID 461;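 active = Her2 level under about 52% in both replicate screens, with viability over 70% of control, limit read from the data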;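 as to Her2 level: lower value means less Her2 protein in the cells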;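 as to viability: percent of carrier control wells set as 100% viability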). The note with it: 18-24 h, measured here: SKBR3 viability, ATP luminescence, at 10 µM. In general terms: Bead proximity is the source of the signal in Alpha formats.
Test [2] has as its target Receptor tyrosine-protein kinase erbB-2 (Homo sapiens) (UniProt P04626). Described as above. The note with it: 18-24 h, at 10 µM, stronger effect = lower value.
Test [3] can be described thus: SK-BR-3 cell growth inhibitors, pilot screen, 24 h, human (AID 572;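 active = viability at or below 10% of carrier control in both of two separate runs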;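 also: compound exposure lasted between 18 and 24 h rather than exactly 24 h; 100% = carrier-treated control wells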). The following applies: SK-BR-3 viability, CellTiter-Glo luminescence, at 10 µM, stronger effect = lower value. Background: ATP-based viability assays read luminescence as a measure of living cells.
Test [4] is described as follows: HUVEC growth inhibition – cell-based, human, primary screen (AID 575;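 active = viability at or below 30% in both replicate assays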;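 also: 100% = median of untreated cell wells with 0.1% DMSO on each plate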). The note with it: HUVEC proliferation, CellTiter-Glo luminescence, 72 h; at 10 µM; stronger effect = lower value.
The nature of test [5]: growth inhibitors of H69AR lung tumor, primary screen, human, duplicate replicates (AID 580;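 active = viability at or under a set limit in both replicates, limit being median viability minus 3 SD, cut at about 48% in these data, passing the limit was not always enough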;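 also: 100% = mean luminescence of untreated wells and 0% = no signal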). The note with it: H69AR lung tumor cells viability, ATP luminescence, 72 h; at 10 µM; stronger effect = lower value.
Test [6] can be described thus: reversal of MRP1-mediated doxorubicin resistance, pilot screen, H69AR cells, doxorubicin co-treatment (AID 601;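 active = viability loss from added drug above about 55%, and viability with drug at most 40%, in both replicates, limit read from the data, passing the limit was not always enough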). The note with it: CellTiter-Glo, 72 h, at 10 µM; for differential viability (reversal): stronger effect = higher value.
Test [7] can be described thus: 384-well plate pilot, post-Golgi transport modulator project, inhibition of yeast transport mutant growth (AID 636; in the data active = inhibition above about 31%). The note with it: absorbance 615 nm, about 18 h, stronger effect = higher value.
A short description of test [8]: growth suppression of yeast trafficking mutant, preliminary HTS, modulators of trafficking downstream of Golgi apparatus project, 1536-format plate, OD 615 nm (AID 637; in the data active = inhibition above about 30%). The note with it: yeast transport mutant growth, absorbance 615 nm, 18 h; stronger effect = higher value.
Test [9] can be described thus: OD615 S. cerevisiae growth inhibition, permissive medium, pilot counter-assay, permissive growth control for S. cerevisiae lifespan shortening project (AID 705;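 active = growth inhibition above 25% in both replicates, a cutoff set 3 SD above the mean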). The note with it: OD615, 24 h, at 10 µM, stronger effect = higher value.
The nature of test [10]: Restrictive medium S. cerevisiae growth inhibition, OD615, pilot screen of yeast lifespan reduction project, restrictive growth control (AID 706;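 active = growth inhibition above a set limit, 3 SD over mean compound inhibition, in both replicates, cut at about 43% in these data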;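 also: modified DeaD lifespan yeast strain shifted to restrictive glucose medium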). The following applies: OD615, 48 h, at 10 µM, stronger effect = higher value.
The nature of test [11]: viability gain of MRP-1-high H69AR cells under doxorubicin, pilot screen, MRP-1 activator project, CellTiter-Glo, duplicate (AID 807;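 active = viability increase at or above a cutoff of the median across tested compounds plus 3 SD, cut at about 8.5% in these data, passing the limit was not always enough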;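 also: compound pretreatment 18-22 h then 72 h combined with doxorubicin; 0% = doxorubicin alone and 100% = vehicle without doxorubicin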). The note with it: H69AR viability with doxorubicin, CellTiter-Glo luminescence; at 10 µM; stronger effect = higher value.
Test [12] in a line: growth suppression of beta-catenin knockout HCT116, pilot screen, human colon tumor cells (AID 823;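 active = cell viability at or below a set limit in both duplicate runs, the limit being the all-compound median minus 4 SD, cut at about 23% in these data, passing the limit was not always enough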;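 also: 0% = wells killed by 20 µM Hyamine and 100% = untreated DMSO cell wells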). The note with it: CellTiter-Glo, 60 h, at 10 µM, stronger effect = lower value.
A short description of test [13]: growth suppression of PTEN-deleted HCT116, pilot screen, cell-based, HCT116 clonal line, CellTiter-Glo (AID 824;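 active = viability at or below 27.92% in each of two runs, the all-compound median minus 4 SD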;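 also: 0% = 20 µM Hyamine control and 100% = vehicle cell control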). The following applies: 60 h, at 10 µM, stronger effect = lower value.
The nature of test [14]: inhibitors of the yeast RAM network, pilot screen, dse1pr::URA3 reporter, 5-FOA selection (AID 869;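 active = inhibition over a set limit, the all-compound mean plus 3 SD, in both replicate runs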;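 also: 0% = DMSO wells with no growth and 100% = 10 µM 1-NA-PP1 with full growth; RAM network block rescues cells from 5-FOA so hits raise OD615 growth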). The following applies: S. cerevisiae dse1pr::URA3 5-FOA growth, OD615, 2 d; at 10 µM; stronger effect = higher value; strain carries analog-sensitive mutant Cbk1 kinase.
A short description of test [15]: RAM signaling pathway blockade in yeast – S. cerevisiae, Pdr1DBD-CYC8 efflux-inhibited sensitized strain, primary screen (AID 1298).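 Also: 0% = DMSO untreated cells without growth and 100% = 10 µM 1-NA-PP1 full growth; higher means more yeast growth rescued from 5-FOA killing.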 The following applies: S. cerevisiae cbk1-as DSE1-URA3 strain, 5-FOA growth OD615, 2 d; at 50 µM; stronger effect = higher value.
The mark [16] stands for this setting: H69AR cells + 2 uM doxorubicin, measured here: viability with 2 uM doxorubicin, stronger effect = lower value.
[17] abbreviates: H69AR cells, compound alone cytotoxicity.

Results filed as inconclusive are left out. The source made the active and inactive calls.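 The calls were made as follows, unless noted: active = RAM network inhibition above 8.4% in each of two replicates, 3 SD over the compound average; inconclusive = above 8.4% inhibition in only one replicate; inactive = 8.4% inhibition or less in each replicate.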

By viability is commonly meant a read-out of living cells in per cent, often relative to untreated cells. One may read the inhibition as the relative decrease from the control value, in per cent.

Receptor tyrosine-protein kinase erbB-2 (Homo sapiens), sequence (P04626 whole entry, looked up): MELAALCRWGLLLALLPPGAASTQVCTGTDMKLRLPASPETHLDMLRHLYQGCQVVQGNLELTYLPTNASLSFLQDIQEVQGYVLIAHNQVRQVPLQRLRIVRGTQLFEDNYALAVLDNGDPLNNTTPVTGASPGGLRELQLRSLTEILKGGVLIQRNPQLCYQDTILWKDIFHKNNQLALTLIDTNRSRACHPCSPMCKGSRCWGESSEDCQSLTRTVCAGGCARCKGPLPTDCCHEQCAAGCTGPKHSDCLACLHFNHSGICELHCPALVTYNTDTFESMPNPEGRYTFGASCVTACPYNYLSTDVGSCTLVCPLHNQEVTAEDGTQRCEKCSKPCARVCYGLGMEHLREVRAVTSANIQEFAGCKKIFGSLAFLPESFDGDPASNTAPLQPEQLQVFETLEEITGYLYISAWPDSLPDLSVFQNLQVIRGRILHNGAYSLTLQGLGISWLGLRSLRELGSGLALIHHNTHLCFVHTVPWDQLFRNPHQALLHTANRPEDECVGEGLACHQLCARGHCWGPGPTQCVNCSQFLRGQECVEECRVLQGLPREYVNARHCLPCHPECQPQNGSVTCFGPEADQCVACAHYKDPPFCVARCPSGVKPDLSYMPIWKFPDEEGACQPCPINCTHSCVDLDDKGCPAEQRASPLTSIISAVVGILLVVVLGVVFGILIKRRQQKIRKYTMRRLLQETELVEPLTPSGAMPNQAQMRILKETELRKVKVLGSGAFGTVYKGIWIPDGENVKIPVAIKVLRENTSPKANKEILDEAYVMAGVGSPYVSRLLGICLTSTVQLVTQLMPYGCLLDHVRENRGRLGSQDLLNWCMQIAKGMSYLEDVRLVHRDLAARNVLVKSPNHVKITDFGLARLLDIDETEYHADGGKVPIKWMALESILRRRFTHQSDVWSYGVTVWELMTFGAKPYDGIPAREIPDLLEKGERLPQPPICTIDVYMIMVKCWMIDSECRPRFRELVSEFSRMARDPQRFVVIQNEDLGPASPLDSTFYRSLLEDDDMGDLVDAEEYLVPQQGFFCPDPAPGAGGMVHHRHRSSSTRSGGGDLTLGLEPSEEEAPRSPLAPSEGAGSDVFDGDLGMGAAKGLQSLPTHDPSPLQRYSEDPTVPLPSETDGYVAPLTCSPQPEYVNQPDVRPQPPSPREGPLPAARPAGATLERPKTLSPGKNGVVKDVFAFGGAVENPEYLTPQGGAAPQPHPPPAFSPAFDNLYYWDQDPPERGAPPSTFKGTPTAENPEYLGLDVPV

Consider `CC(=O)Nc1cccc(NC(=O)c2ccco2)c1`, for which the viability in test [1] was 94%; in test [3], 94% (inactive); in [4], 108% (inactive); in [5], 91.5% (inactive); in test [6] (setting [16]) it was 91.6%; in test [6] (setting [17]) it was 91.5%. The viability in [12] is 99.6% (inactive); in test [13] it was 98.1% (inactive). The Her2 level in test [2] was 94% (inactive). Further, the differential viability (reversal) in test [6] (H69AR cells + 2 uM doxorubicin) is -0.085% (inactive). For the same compound, the inhibition in test [7] was -2.21% (inactive); in test [8] it was -11.7% (inactive); in [14], 1.83% (inactive). Besides, the growth inhibition in [9] is -5.76% (inactive); in test [10], -3.89% (inactive). In addition, the viability increase in test [11] is -4.18% (inactive). In addition, the RAM network inhibition in [15] is 0.76% (inactive).

Take `O=C1C/C(=C/NCc2ccccc2)C(=O)N1`: the viability was 93% in test [1]; 93% (inactive) in test [3]; 95.5% (inactive) in test [4]; 97.2% (inactive) in [5]; 102% in test [6] (setting [16]); 97.2% in test [6] (setting [17]). Moreover, the viability in test [12] was 99.7% (inactive); in test [13], 102% (inactive). Moreover, the Her2 level in [2] was 111% (inactive). The differential viability (reversal) in test [6] (H69AR cells + 2 uM doxorubicin) was -4.96% (inactive). The values for the inhibition in test [7], in test [8] and in test [14] were 2.08% (inactive), -9% (inactive) and 1.04% (inactive), respectively. The growth inhibition in test [9] is -6.49% (inactive); in [10], 0.205% (inactive). In addition, the viability increase in [11] is 0.43% (inactive). Also, the RAM network inhibition in [15] is 2.77% (inactive).

As for `Cc1cccc(Cn2c(SCC(=O)Nc3ccccc3)nc3c2c(=O)[nH]c(=O)n3C)c1`, the viability was 81.5% in test [1]; 81.5% (inactive) in test [3]; 93.9% (inactive) in test [4]; 81.8% (inactive) in test [5]; 81.8% in [6] (setting [16]); 81.8% in test [6] (setting [17]). The viability in test [12] is 91% (inactive); in test [13], 71% (inactive). For the same compound, the Her2 level in test [2] is 97% (inactive). Also, the differential viability (reversal) in [6] (H69AR cells + 2 uM doxorubicin) is -0.02% (inactive). Also, the values for the inhibition in test [7], in test [8] and in test [14] were -1.33% (inactive), 0% (inactive) and 1.79% (inactive), respectively. Moreover, the values for the growth inhibition in test [9] and in test [10] were -12.4% (inactive) and -8.03% (inactive), respectively. Besides, in test [11], the viability increase was -1.01% (inactive). Besides, the RAM network inhibition in test [15] is 5.01% (inactive).

For `O=C1c2ccccc2C(Nc2ccc(-c3nc4ccccc4[nH]3)cc2)N1Cc1ccco1` (stereo not drawn), the viability was 90.5% in test [1]; 90.5% (inactive) in test [3]; 65.9% (inactive) in test [4]; 83.1% (inactive) in test [5]; 68.1% in test [6] (setting [16]); 83.1% in test [6] (setting [17]). Also, the figures for the viability in test [12] and in test [13] were 59.2% (inactive) and 62.1% (inactive), respectively. Moreover, the Her2 level in test [2] is 102% (inactive). In test [6] (H69AR cells + 2 uM doxorubicin), the differential viability (reversal) was 15% (inactive). Further, the inhibition in [7] is 0.4% (inactive); in [8], 0.5% (inactive); in [14] it was 2.23% (inactive). Moreover, the growth inhibition in test [9] was -0.49% (inactive); in [10] it was 4.04% (inactive). For the same compound, the viability increase in test [11] is -5.99% (inactive). The RAM network inhibition in [15] is 2.26% (inactive).

As to `N#CCCN1CCN(S(=O)(=O)c2ccc(S(=O)(=O)NC3CCCC3)cc2)CC1`, the viability in [1] is 88.5%; in test [3], 88.5% (inactive); in [4], 99.3% (inactive); in test [5], 107% (inactive); in test [6] (setting [16]), 73.1%; in test [6] (setting [17]) it was 107%. For the same compound, the viability in test [12] was 101% (inactive); in test [13], 100% (inactive). The Her2 level in test [2] was 124% (inactive). The differential viability (reversal) in [6] (H69AR cells + 2 uM doxorubicin) is 33.5% (inactive). The inhibition in test [7] is -3.46% (inactive); in test [8] it was -8% (inactive); in [14], 2.69% (inactive). The growth inhibition is -9.39% (inactive) in test [9] and -4.06% (inactive) in test [10]. The viability increase in [11] was -0.87% (inactive). In addition, the RAM network inhibition in test [15] is 3.21% (inactive).

Regarding `CCCSc1nnc(N2C(=O)CC(c3ccsc3)C3=C2CCCC3=O)s1` (stereo not drawn), the viability in test [1] is 92.5%; in test [3], 92.5% (inactive); in test [4], 93.8% (inactive); in [5], 92.7% (inactive); in test [6] (setting [16]) it was 91.9%; in test [6] (setting [17]), 92.7%. Moreover, the results for the viability in test [12] and in test [13] were 99.4% (inactive) and 89.6% (inactive), respectively. Moreover, in [2], the Her2 level is 100% (inactive). The differential viability (reversal) in test [6] (H69AR cells + 2 uM doxorubicin) is 0.73% (inactive). Also, the figures for the inhibition in test [7], in test [8] and in test [14] were -5.87% (inactive), -4.5% (inactive) and 0.25% (inactive), respectively. Further, the growth inhibition in [9] was -3.18% (inactive); in [10] it was -7.41% (inactive). In addition, the viability increase in [11] was -0.83% (inactive). Moreover, the RAM network inhibition in [15] was 7.67% (inactive).

Consider `O=C(Nc1cnn(Cc2ccc(Cl)cc2Cl)c1)c1noc2c1CCCC2`, for which the viability in test [1] is 94.5%; in [3], 94.5% (inactive); in test [4], 71.8% (inactive); in test [5] it was 88.2% (inactive); in test [6] (setting [16]), 85.6%; in [6] (setting [17]), 88.2%. Further, the viability was 94.7% (inactive) in [12] and 82.7% (inactive) in [13]. In addition, the Her2 level in test [2] was 91.5% (inactive). Further, in test [6] (H69AR cells + 2 uM doxorubicin), the differential viability (reversal) was 2.57% (inactive). For the same compound, the inhibition in test [7] was -0.13% (inactive); in test [8], -3.17% (inactive); in test [14], 0.895% (inactive). For the same compound, the growth inhibition in test [9] was 2.94% (inactive); in test [10], -1.65% (inactive). Further, the viability increase in test [11] was -0.32% (inactive). The RAM network inhibition in test [15] is 4.07% (inactive).

Turning to `CN1CCC(NC(=O)c2cccs2)CC1`, the viability was 106% in [1]; 106% (inactive) in [3]; 84.7% (inactive) in test [4]; 91% (inactive) in test [5]; 83.1% in test [6] (setting [16]); 91% in [6] (setting [17]). The viability in test [12] was 96.7% (inactive); in test [13], 94.9% (inactive). Moreover, in test [2], the Her2 level is 90% (inactive). Moreover, in [6] (H69AR cells + 2 uM doxorubicin), the differential viability (reversal) is 7.9% (inactive). Further, the inhibition in [7] is -4.13% (inactive); in test [8], 7.5% (inactive); in test [14], 0.86% (inactive). The growth inhibition in test [9] was 9.33% (inactive); in [10] it was 17.3% (inactive). Moreover, the viability increase in test [11] is -0.16% (inactive). In addition, in [15], the RAM network inhibition is 1.18% (inactive).

For `CCOC(=O)N1CCC(NC(=O)c2cc3c(=O)n(C)c4ccccc4c3n2C)CC1`, the viability in test [1] was 88%; in test [3], 88% (inactive); in [4], 71.3% (inactive); in test [5] it was 73.1% (inactive); in test [6] (setting [16]), 77.3%; in [6] (setting [17]), 73.1%. In addition, the viability in test [12] was 80.2% (inactive); in test [13], 84.5% (inactive). Moreover, the Her2 level in test [2] was 94% (inactive). In addition, the differential viability (reversal) in [6] (H69AR cells + 2 uM doxorubicin) was -4.2% (inactive). Besides, the values for the inhibition in test [7], in [8] and in [14] were -2.67% (inactive), -1.17% (inactive) and 2.96% (inactive), respectively. For the same compound, the growth inhibition in [9] is -11.7% (inactive); in test [10] it was -13% (inactive). For the same compound, the viability increase in test [11] was -3.46% (inactive). The RAM network inhibition in test [15] was 9.59% (inactive).
